The panel holds about 83,000 compounds, 20% with a hit somewhere; the sample as a whole holds those more often.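 Each cell line was grown in a 96-well plate and treated with one concentration of compound for 48 hours. Values below 10 were considered active.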 Calls of active or inactive are those of the source.
Each molecule was assayed on CAKI-1 renal (assay: NCI-60 one-dose screen, 48 h (100 = growth as untreated, 0 = no growth, -100 = all killed)). Conditions: 10 µM unless noted.

SMILES | growth
Fc1ccc(-c2cc3nc(C(Cl)Cl)nc(-c4ccccc4)n3n2)cc1 | -17.5% (active)
O=C(c1ccc(Cl)cc1)C1[C@H](c2ccc(Cl)cc2)[C@@H](c2ccccc2)NC12C(=O)Nc1ccc(Br)cc12 (stereo partly drawn) | 27.6% (inactive)
COc1ccccc1C(=O)CSc1nc(Nc2ccc(S(N)(=O)=O)cc2)c2ccccc2n1 | 91.1% (inactive)
CC(C)(C)Nc1nc2c(OCCc3ccccc3)cccn2c1-c1ccccc1Cl | -6.8% (active)
CNC(=O)c1cc(-c2ccc(NC(=O)Nc3ccc(N4CCOCC4)c(C(F)(F)F)c3)cc2)nc2cccnc12 | 64% (inactive)
CS(=O)(=O)c1ccc(-n2cc(/C=C/C(=O)c3ccc(NC(=O)CO[N+](=O)[O-])cc3)c(-c3ccc(Cl)cc3)n2)cc1 | 109% (inactive)
Cc1[nH]nc2ncc(C#Cc3cncc(C(=O)Nc4ccc(CN5CCN(C)CC5)c(C(F)(F)F)c4)c3)cc12 | -27.9% (active)
CCN1C(=S)N(CC)C2C1N=C(SC)N2/N=C/C=C/c1ccccc1[N+](=O)[O-] (stereo not drawn) | 76.5% (inactive)
C/C(=C(/c1ccc(Cl)cc1)c1ccc(OCCN)cc1)c1ccc(C)cc1 | 86.6% (inactive)
O=[N+]([O-])c1ccc(O)c2ncccc12 | 30.5% (inactive)
Cc1cc(=O)oc2cc(OCCCOc3ccc(/C=C/C(=O)Nc4ccc(Cl)cc4)cc3)ccc12 | 59.6% (inactive)
Cc1ccc(-c2nc(C(Cl)Cl)nc3cc(-c4ccccc4)nn23)cc1 | -22.9% (active)
Nc1cc(-c2c[nH]c3ccc(F)cc23)nc2cc(-c3c[nH]c4ccc(F)cc34)nn12 | 77.8% (inactive)
COc1cccc(N2CCN(c3ncnc4c3[nH]c3ccc(F)cc34)C[C@@H]2C)c1 | -28.6% (active)
Cc1ccc(/C=C/c2nn3c(-c4ccco4)nnc3s2)cc1C | 90.8% (inactive)
CCN1C(=S)N(CC)C2C1NN=C1SC(c3ccccc3)=CC(=O)N12 (stereo not drawn) | 98.6% (inactive)
CC(C)NC(=O)c1cc(-c2ccc(NC(=O)Nc3ccc(N4CCOCC4)c(C(F)(F)F)c3)cc2)nc2cccnc12 | 63.7% (inactive)
Cn1cc(-c2cc(N)n3nc(-c4cn(C)c5ccc(Cl)cc45)cc3n2)c2cc(Cl)ccc21 | 83.2% (inactive)
NS(=O)(=O)c1cccc(Nc2nc(SCC(=O)c3ccc(Cl)cc3)nc3ccccc23)c1 | 62.3% (inactive)

SMILES | growth
Cc1sc2c(c1C)c(=O)nc1c(-c3nc(-c4ccc(F)cc4)no3)n[nH]n12 | 92.8% (inactive)
CN1C(=O)N(c2ccccc2)C2N=C(N/N=C/c3ccccc3)SC21 (stereo not drawn) | 41.9% (inactive)
O=C1C2=C(C(=O)c3c(O)cccc31)C(c1ccco1)c1sc(=O)[nH]c1S2 (stereo not drawn) | 70.4% (inactive)
N[C@@H](Cc1cn(-c2c3ccccc3nc3ccccc23)nn1)C(=O)O | 93.8% (inactive)
Cc1sc2nc(NCc3ccccc3Cl)[nH]c(=O)c2c1C | 87.2% (inactive)
COc1ccccc1/C=C/C=N/NC1=NC2C(S1)N(C)C(=O)N2C (stereo not drawn) | 30.6% (inactive)
CC(=O)Nc1cc(F)cc(-c2ccc3[nH]cc(-c4ccccc4)c3n2)c1 | -37.1% (active)
O=C(CSc1nc2sc3c(c2c(=O)n1-c1ccc(Cl)cc1)CCCC3)N/N=C/c1ccc(F)cc1 | 98% (inactive)
Cc1ccccc1NC(=O)/C=C/c1ccc(OCCOc2ccc3c(C)cc(=O)oc3c2)cc1 | 95.1% (inactive)
CCN(CC)c1ccc(C=O)c(OCc2cn(CC(=O)Nc3ccc(Cl)cc3)nn2)c1 | 57.5% (inactive)
CC(C)(C)OC(=O)N1C(=O)c2c(c3c4ccccc4[nH]c3c3ccc4ccccc4c23)C1=O | 26% (inactive)
O=C(CSc1nc2sc3c(c2c(=O)n1-c1ccc(Cl)cc1)CCCC3)NNC(=O)Nc1cccc(C(F)(F)F)c1 | 13.7% (inactive)
CC(=O)Oc1ccccc1C(=O)Nc1cc(C(C)C)ccc1C | 6.69% (active)
N#Cc1c(-c2ccc(Cl)cc2)nc(SCc2ccc(F)cc2)nc1N1CCNCC1 | 49.8% (inactive)
COc1ccc(NC(=O)c2sc3nc(-c4cnccn4)cc(-c4cccs4)c3c2N)cc1 | 36.4% (inactive)
CNC(=O)c1cc(-c2ccc(NC(=O)Nc3ccc(N4CCN(C)CC4)c(C(F)(F)F)c3)cc2)nc2cccnc12 | -80.4% (active)
O=C(CSc1nccc(=O)[nH]1)Nc1ccc(-c2nc3ccccc3[nH]2)cc1 | 112% (inactive)
O=C1c2c(c3c4cccnc4[nH]c3c3ccc4ccccc4c23)C(=O)N1CCO | 42.6% (inactive)
CN1CCN(Cc2ccc(NC(=O)c3cncc(C#Cc4cnc5ccc(N6CCSCC6)nn45)c3)cc2C(F)(F)F)CC1 | -26.7% (active)

— PubChem BioAssay (NCI)
